Assay results published in PubChem BioAssay AID743279 (National Center for Advancing Translational Sciences (NCATS), 2014).
Out of some 360,000 compounds screened, about 17,000 (4.7%) were called active. Another 5% or so got no clear call; they are omitted. Cut-off read from the data, not from the text of the source: active = activity change below about -50%; inconclusive = mostly about -30% to -49%; inactive = weaker than that. Only a selection was taken, and actives are over-represented in it overall.

Experiment: qHTS for Inhibitors of Inflammasome Signaling: IL-1-beta AlphaLISA Primary Screen
Conditions: THP-1 LPS/ATP IL-1B secretion, 16 h; at 57.5 µM, stronger effect = lower value
Summary of the method: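 THP-1 cells pretreated 1 hr with compounds (up to 57.5 uM final), then stimulated with LPS (250 ng/mL final) plus ATP (1.25 mM final); secreted IL-1B measured by AlphaLISA after 16 hr, decreased signal indicating inhibition.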
% is set by controls: 0 for no effect and ±100 for the full control effect.

SMILES	activity change
O=S1(=O)CC(N2CCN(CCO)CC2)CN1Cc1cn(Cc2cccc(Cl)c2)nn1 (centres undefined)	13.7% (inactive)
CC(=O)Nc1ccc2c3c(ccc([N+](=O)[O-])c13)CC2	18.1% (inactive)
Cc1ccc(S(=O)(=O)N(C)C)cc1NC(=O)c1n[nH]c(=O)c2ccccc12	-9.1% (inactive)
CCNC(=S)Nc1ccc(OC(F)(F)F)cc1	-1.65% (inactive)
CCOc1cc2[nH]c(=S)n(Cc3ccc(C(=O)N4CCN(C)CC4)cc3)c(=O)c2cc1OCC	-53.6% (active)
O=C1c2ccccc2-c2ncnc3c(N4CCOCC4)cc(N4CCOCC4)c1c23	-66.7% (active)
C[C@@H]1ON(C)[C@H]2C[C@H]3c4cc(N5CCN(C)CC5)ccc4CCN3C(=O)[C@@H]12	-12.3% (inactive)
COc1ccc(-c2cc(C(=O)N(C)CC(=O)Nc3ccccc3Cl)c3ccccc3n2)cc1OC	-52.1% (active)
CCOc1ccc(Cl)cc1-c1cc(C(=O)NCc2cccs2)[nH]n1	-22.8% (inactive)
Cc1nc(N2CCN(c3ccccn3)CC2)c2c(C)c(C(=O)Nc3ccc(F)c(Cl)c3)sc2n1	-58.3% (active)
C=C(C)C1CC=C(C)/C(=N\NC(=O)CNc2ccccc2OC)C1 (centres undefined)	-1.86% (inactive)
CCOc1ccc(OCc2ccc(C(=O)Nc3cccc(C)n3)o2)cc1	-69% (active)
Cc1cc2c3ccccc3[nH]c(=O)n2n1	-25.1% (inactive)
CCCCn1c(-c2cccc(C)c2)nc2cc3[nH]c(=O)c(C(C)C)nc3cc21	-61% (active)
CC(=O)NC(NC(=S)Nc1c(C)n(C)n(-c2ccccc2)c1=O)C(Cl)(Cl)Cl (centres undefined)	0% (inactive)
COc1ccc(C(=O)/C=C/Nc2ccccn2)cc1	-1.59% (inactive)
O[C@H]1CN(Cc2cccs2)[C@@H](c2ccc(Cl)cc2)C[C@@H]1n1cc(C2CC2)nn1	30.3% (inactive)
C[C@H]1CN([C@@H](C)CO)C(=O)CCCn2cc(nn2)CO[C@@H]1CN(C)S(=O)(=O)c1cccc(C#N)c1	12.5% (inactive)
Cn1c(=N)n(CC(O)c2ccccc2)c2ccccc21 (centres undefined)	35.9% (inactive)
O=C(Nc1ccc(S(=O)(=O)N2CCCCCC2)cc1)c1c(F)cccc1F	-9.91% (inactive)
CCc1nc(N2CCN(C(C)=O)CC2)c2c3c(sc2n1)CCCC3	-1.89% (inactive)
O=C(CSc1ccc(Cl)cc1)NC1CC1	3.85% (inactive)
O=C(COc1nc2ccccc2nc1N1CCOCC1)NCC(F)(F)F	0.929% (inactive)

SMILES	activity change
COc1cccc(-c2sc3ccc(OC)cc3c2-c2ccc(OCCN3CCCCC3)cc2)c1	-3.91% (inactive)
CCc1cc(=O)oc2cc(OCC(=O)N3CCCc4ccccc43)ccc12	-60.9% (active)
Cc1cc(NCc2cccnc2)no1	3.61% (inactive)
COC(=O)c1ccc2nc(-c3ccccc3)c(Cc3ccc(OC)cc3C)n2c1	-3.04% (inactive)
CC(=O)NC(C)c1nc2ccccc2n1Cc1ccccc1F (centres undefined)	21.9% (inactive)
O=C(CSCc1ccc(Br)cc1)Nc1ccc(S(=O)(=O)N2CCCCCC2)cc1	23.8% (inactive)
COc1ccc(OCC(O)CNCCNc2nccc(C(F)(F)F)n2)cc1 (centres undefined)	-18.5% (inactive)
Cc1cc2cc3n(c2nn1)N=C(Cl)CC3	-81.1% (active)
CN(C(=O)CSc1nc(C2CC2)nc2ccccc12)c1nc(-c2ccccc2)cs1	-16.2% (inactive)
Cc1nc2nc(C)c(CCC(=O)N3CCN(c4ccccc4)CC3)c(C)n2n1	-17.6% (inactive)
Cc1cccc(C)c1NC(=O)CN(C)C(=O)CCC(=O)c1ccccc1	-6.47% (inactive)
COc1ccc(/C=C(\NC(=O)c2ccc(OC)c(OC)c2)C(=O)NCCc2c[nH]c3ccccc23)cc1	-11.1% (inactive)
Cc1ccc(C)c(NC2=NCC(=O)N2c2ccc3c(c2)OCCO3)c1	1.69% (inactive)
CC1CN(C(=O)c2ccc([N+](=O)[O-])s2)CC(C)O1 (centres undefined)	22.4% (inactive)
O=S(=O)(c1ccc(F)cc1)N1CCN=C1SCc1cccc(F)c1	12.9% (inactive)
O=C(CN1CCCCCC1)N1c2ccccc2Sc2ccc(C(F)(F)F)cc21	-60% (active)
CCCNC(=O)C1CC(=O)N(c2ccc(OCc3ccccc3)cc2)C1 (centres undefined)	18% (inactive)
COc1ccc(CCNC(=O)COc2cc(C)cc3oc(=O)c(C)c(C)c23)cc1OC	-1.44% (inactive)
CC(=O)Nc1cccc(-c2cc(NC=O)c3ncc(-c4ccc(F)c(Cl)c4)n3c2)c1	18.8% (inactive)
C[C@H](CO)N1C[C@H](C)[C@@H](CN(C)C(=O)c2cnccn2)Oc2ncc(Br)cc2C1=O	33.8% (inactive)
CS(=O)(=O)N1CCCC(C(=O)Nc2ccccc2C(F)(F)F)C1 (centres undefined)	8.14% (inactive)
O=C(CN1CCC(O)(c2ccccc2)CC1)Nc1ccc2c(c1)OCCO2	-25.5% (inactive)
COc1ccc(/C=C/C(=O)OCC(=O)N2CCN(S(=O)(=O)c3ccc(C)cc3C)CC2)cc1OC	1.01% (inactive)

SMILES	activity change
COc1ccc(OC)c(/C=C/C(=O)c2ccc3c(c2)OCO3)c1	-97.2% (active)
Nc1nc2cc(Cl)ccc2n1N	32.9% (inactive)
CCOC(=O)c1ccc(NC(=O)c2nc[nH]c2C(=O)N[C@@H](CCCCNC(=O)OC(C)(C)C)C(=O)OC(C)(C)C)cc1	-62.8% (active)
CCN(CCN(C)C)C(=O)c1ccc2nc(C)c(N(C)C(=O)CCc3ccccc3)n2c1	10.6% (inactive)
Cc1c(NC(=O)CSc2nnnn2-c2ccc(C(=O)O)cc2)c(=O)n(-c2ccccc2)n1C	22.1% (inactive)
O=C1C(=O)N(CC2COc3ccccc3O2)c2ccccc21 (centres undefined)	11.2% (inactive)
COc1ccc(C(C(=O)NCc2ccccc2)N(Cc2cccs2)C(=O)c2cnccn2)cc1 (centres undefined)	3.36% (inactive)
CC(C)CCN1C(=O)c2ccc(C(=O)Nc3cccc(S(N)(=O)=O)c3)cc2C1=O	-61% (active)
Cc1ccc(C(O)c2ncc(-c3ccccc3F)[nH]2)cc1F (centres undefined)	0.413% (inactive)
CC1CCN(CC(O)COc2ccc(C(=O)c3ccccc3)cc2)CC1 (centres undefined)	-22.3% (inactive)
Cc1ccc(S(=O)(=O)N2CCN(c3ncnc4ccccc34)CC2)cc1	-9.9% (inactive)
CC1=NC2(CCCc3c2no[n+]3[O-])N(O)C1(C)C (centres undefined)	1.59% (inactive)
C[C@@]12C(=O)N(c3cccc(Br)c3)C(=O)N1[C@H](c1ccc(Cl)cc1)[C@@H]1C(=O)N(C3CCCCC3)C(=O)[C@@H]12	-60.3% (active)
COc1ccc(NC(=O)c2cc(-c3cc(OC)c(OC)c(OC)c3)nc3ccccc23)c(OC)c1	42.6% (inactive)
CCCNC(=O)c1cc(C2CCCCN2C(=O)OC)on1 (centres undefined)	0% (inactive)
CCNC(=S)NNC(=O)C1CCN(Cc2ccccc2)CC1	-12.8% (inactive)
O=C(Nc1ccc2c(c1)OCCO2)c1ccoc1	-12.9% (inactive)
CC1CCN(C(=S)c2ccc(-c3ccc(Cl)cc3Cl)o2)CC1	-11.9% (inactive)
CC(C[N+](C)(C)C)OC(N)=O (centres undefined)	8.81% (inactive)
Cc1nc2nc(SCC(=O)NCc3ccco3)nn2c(C)c1Cc1ccccc1	-78.8% (active)
CCc1nc2c(OCCOc3ccccc3)cccn2c1N(C)C(=O)c1ccc(OC)cc1	-0.0267% (inactive)
COc1cc2c(cc1OC)C(C)N(S(=O)(=O)c1cnc(Cl)c(Cl)c1)CC2 (centres undefined)	-97.4% (active)
CCn1nc(C)c(CN2CCN(Cc3ccc(OC)c(C)c3C)C(CCO)C2)c1C (centres undefined)	9.61% (inactive)

SMILES	activity change
COc1ccc(C(CNC(=O)CSc2ccccc2)N2CCOCC2)cc1 (centres undefined)	0% (inactive)
O=C(NCc1ccccc1)C(c1ccc(F)cc1)N1CCN(C(=O)C2CCCO2)CC1 (centres undefined)	0% (inactive)
CCN(CC)CCn1c2c(c(SCC(=O)Nc3ccc(C(C)C)cc3)nc1=O)CCC2	7.71% (inactive)
O=C1CCCC2=C1C(c1ccccc1)n1c(s/c(=C/c3cccc(F)c3)c1=O)=N2 (centres undefined)	2.6% (inactive)
CCC(C(=O)Nc1c(C)cccc1C)n1c(-c2cc(C)cs2)nc2ccccc21 (centres undefined)	-9.28% (inactive)
Nc1[nH]c(C(=O)c2ccccc2)c(-c2ccc(Br)cc2)c1C(=O)NC1CC1	12% (inactive)
CCc1nc2ccc(C(=O)NC3CCN(Cc4ccccc4)CC3)cn2c1N(CC)CCOC	-7.01% (inactive)
CNC(=O)C[C@H]1C(=O)N(Cc2ccccc2)C[C@@H]1CSC	-8.27% (inactive)
CC(C)=CCc1c(O)c(CC=C(C)C)c2occ(-c3ccc(O)cc3)c(=O)c2c1O	-78.8% (active)
COc1ccc(CCNC(=O)c2cnc(Cl)c(Cl)c2)cc1	-107% (active)
O=C(NCc1ccccn1)Nc1ccc(Cl)cc1	-6.13% (inactive)
COc1ccc(C)cc1N(C(=O)Cn1nnc(-c2ccc(C)o2)n1)C(C(=O)NC1CCCC1)c1ccncc1 (centres undefined)	7.77% (inactive)
O=C(N[C@@H](Cc1c[nH]c2ccccc12)C(=O)O)OCC1c2ccccc2-c2ccccc21	4.34% (inactive)
COc1ccc(CCNc2nc3ccc(C)cc3n3cnnc23)cc1OC	13.3% (inactive)
O=C(OCc1cn(-c2ccc(Cl)c(Cl)c2)nn1)c1ccccc1Cl	-2.76% (inactive)
OCCN1CCN(c2nnc(-c3ccccc3)c3ccccc23)CC1	23.6% (inactive)
COc1ccc(-c2ccc(CN3C(CC(C)C)C(=O)N(Cc4cn(CC5CCCCC5)nn4)CCS3(=O)=O)cc2)cc1 (centres undefined)	18.2% (inactive)
CCOc1cc(-c2cc(-c3ccc(NC(C)=O)cc3)nc(N)c2C#N)ccc1O	-53.1% (active)
Cc1ccn(CC(=O)NC2CCCN(Cc3ccccc3F)C2)n1 (centres undefined)	-22.3% (inactive)
CCOc1c(OC)cc(C2C(C#N)=C(N)Oc3n[nH]c(-c4ccncc4)c32)cc1OC (centres undefined)	25.5% (inactive)
